In PubChem BioAssay (Tox21):
Records with an inconclusive call do not appear. Active and inactive are the calls of the source. Unless noted, calls come from the whole dose curve; as a rule, active = well fitted curve in the direction sought with a large enough effect in the repeat runs; inconclusive = weak or mixed curves; inactive = no such curve, though single readings can be large; an effect the other way counts as inactive or inconclusive.

How the values were obtained:
[1] = qHTS assay for small molecules that induce genotoxicity in human embryonic kidney cells expressing luciferase-tagged ATAD5 (AID 651632); note: nearly all actives have a fitted effect of over 15% in size; note: potency is the fitted concentration of half-maximal effect
Outline: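 Reporter cells (HEK293T) express luciferase-tagged ATAD5, a protein that accumulates after DNA damage. Treat 16 hr at 37C/5% CO2, add Amplite, wait 30 min at RT, and read luminescence.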

[2] = qHTS assay for small molecule agonists of the p53 signaling pathway - cell viability (AID 651633; calls by dose curve; note: nearly all actives have a fitted effect of over 30% in size; note: potency is the fitted concentration of half-maximal effect)
Outline: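 p53RE-bla cells, seeded at 4,000 per well and rested 5 h at 37 C/5% CO2, received compounds in DMSO for 16 h at 37 C. CellTiter-Glo was then added, and luminescence was read after 30 min at room temperature to gauge cytotoxicity.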

[3] = qHTS assay for small molecule disruptors of the mitochondrial membrane potential - cell viability (AID 720634; calls by dose curve; note: nearly all actives have a fitted effect of over 20% in size; note: potency is the fitted concentration of half-maximal effect)
Outline: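 Measuring cytotoxicity alongside mitochondrial potential, the screen quantified ATP by luminescence in HepG2 cells after 1 hr compound incubation and a 30 min room-temperature CellTiter-Glo step.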

[4] = qHTS assay for small molecule disruptors of the mitochondrial membrane potential (AID 720635); note: potency is the fitted concentration of half-maximal effect
Outline: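 HepG2 cells (2,000/well) attached overnight at 37C, then took compound for 1 hr at 37C, 5% CO2. Mito-MPS dye was added for 30 min; fluorescence was read at 490/535 nm (monomers) and 540/590 nm (aggregates).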

[5] = qHTS assay to test for compound auto fluorescence at 590 nm (red) in HepG2 cells (AID 720674)
Outline: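 Compound auto-fluorescence is scored relative to Rose Bengal sodium, measured at 540/590 nm in live HepG2 cultures after 1 hr compound contact (37 C, 5% CO2).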

[6] = qHTS assay to test for compound auto fluorescence at 535 nm (green) in HepG2 cells (AID 720675)
[7] = qHTS assay to test for compound auto fluorescence at 460 nm (blue) in HEK293 cells (AID 720678)
Outline: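 After cell attachment (4-5 hr, 37C), compounds were pinned onto HEK293 monolayers in 10% dialyzed FBS medium. The blue channel (405/460 nm) was read following overnight culture. Equivalency was calculated against triamterene.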

[8] = qHTS assay to test for compound auto fluorescence at 590 nm (red) in HEK293 cells (AID 720679)
Outline: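 Plates of HEK293 cells (10% dialyzed FBS) are treated with 23 nL compound or DMSO vehicle after a 4-5 hr attachment period, incubated overnight at 37C, and read for red fluorescence at 540/590nm.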

[9] = qHTS assay to test for compound auto fluorescence at 535 nm (green) in HEK293 cells (AID 720680)
[10] = qHTS assay to test for compound auto fluorescence at 460 nm (blue) in HEK293 cell free culture (AID 720681)
Outline: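 Test compounds were pinned into cell-free culture medium (DMEM with 10% FBS) and fluorescence was read directly at Ex/Em 405/460 nm. Signals were expressed as fluorescence equivalents of triamterene, with DMSO vehicle as control.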

[11] = qHTS assay to test for compound auto fluorescence at 535 nm (green) in HEK293 cell free culture (AID 720682)
Outline: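 Green-channel intensity (Ex/Em 485/535 nm) was recorded from compound-treated wells containing only DMEM with 10% FBS. Fluorescein provided the equivalency standard.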

[12] = qHTS assay to test for compound auto fluorescence at 590 nm (red) in HEK293 cell free culture (AID 720683)
Outline: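 Tox21 10K library compounds were pinned into cell-free DMEM with 10% FBS and fluorescence was read at excitation 540 nm. Activity is expressed as Rose Bengal sodium equivalency.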

[13] = qHTS assay to test for compound auto fluorescence at 590 nm (red) in HepG2 cell free culture (AID 720684)
Outline: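 Red fluorescence (540 nm excitation, 590 nm emission) was measured after compound transfer into cell-free MEM supplemented with 10% FBS. Values are equivalencies against Rose Bengal sodium.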

[14] = qHTS assay to test for compound auto fluorescence at 460 nm (blue) in HepG2 cell free culture (AID 720685)
Outline: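 Compound (23 nL) or DMSO pinned into cell-free MEM with 10% FBS; blue fluorescence read at 405/460 nm excitation/emission, expressed as auto-fluorescence equivalency to triamterene.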

[15] = qHTS assay to test for compound auto fluorescence at 535 nm (green) in HepG2 cell free culture (AID 720686)
[16] = qHTS assay to test for compound auto fluorescence at 460 nm (blue) in HepG2 cells (AID 720687)
Outline: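 Cells (2,000/well in MEM with 10% FBS) attached overnight at 37 C, then were exposed to compound or DMSO for 1 hr at 37 C, 5% CO2. Fluorescence read at Ex/Em 405/460 nm, expressed as triamterene-equivalent signal.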

[17] = biological target: Glucocorticoid receptor (Homo sapiens) (UniProt P04150); assay: qHTS assay to identify small molecule agonists of the glucocorticoid receptor (GR) signaling pathway (AID 720691; active = well fitted activation curve with a large enough effect in the signal ratio in the repeat runs, not every such curve was filed as active; the % refers to the signal ratio)
Chain of Glucocorticoid receptor (Homo sapiens) (P04150 whole entry, looked up): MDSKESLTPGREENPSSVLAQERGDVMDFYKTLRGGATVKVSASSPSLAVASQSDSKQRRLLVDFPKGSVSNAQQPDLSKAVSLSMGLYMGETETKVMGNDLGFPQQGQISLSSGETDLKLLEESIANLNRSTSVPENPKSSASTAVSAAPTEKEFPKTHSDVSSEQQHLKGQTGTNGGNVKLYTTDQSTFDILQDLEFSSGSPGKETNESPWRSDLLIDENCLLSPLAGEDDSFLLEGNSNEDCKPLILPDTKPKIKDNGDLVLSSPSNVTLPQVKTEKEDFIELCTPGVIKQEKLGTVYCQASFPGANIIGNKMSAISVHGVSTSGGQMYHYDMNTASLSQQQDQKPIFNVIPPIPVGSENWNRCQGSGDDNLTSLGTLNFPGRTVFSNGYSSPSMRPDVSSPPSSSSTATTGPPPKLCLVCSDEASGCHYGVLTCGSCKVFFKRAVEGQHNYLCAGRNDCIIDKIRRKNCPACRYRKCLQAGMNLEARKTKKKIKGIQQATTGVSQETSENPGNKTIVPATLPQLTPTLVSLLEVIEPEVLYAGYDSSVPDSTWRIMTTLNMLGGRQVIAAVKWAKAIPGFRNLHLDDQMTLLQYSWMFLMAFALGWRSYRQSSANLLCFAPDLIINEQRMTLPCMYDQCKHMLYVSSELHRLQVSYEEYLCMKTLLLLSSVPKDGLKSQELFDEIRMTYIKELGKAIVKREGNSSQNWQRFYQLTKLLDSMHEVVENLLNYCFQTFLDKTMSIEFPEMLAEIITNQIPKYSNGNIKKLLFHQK
Outline: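 Reporter read-out: fluorescence intensity following 2 h room-temperature LiveBLAzer B/G FRET substrate loading. Prior step: GR-bla HeLa cells held 4 h, then treated 18 h at 37 C.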

[18] = qHTS assay for small molecules that induce genotoxicity in human embryonic kidney cells expressing luciferase-tagged ATAD5 - cell viability (AID 651634; calls by dose curve; note: nearly all actives have a fitted effect of over 25% in size; note: potency is the fitted concentration of half-maximal effect)
Outline: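 Seeding of 2,000 HEK293T ATAD5-luciferase cells per well preceded pin-tool compound transfer. Plates sat 15.5 hr at 37C under 5% CO2, then fluorescence was read after 30 min with CellTiter-Fluor.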

[19] = biological target: Glucocorticoid receptor (Homo sapiens) (UniProt P04150); assay: qHTS assay to identify small molecule antagonists of the glucocorticoid receptor (GR) signaling pathway (AID 720692; active = well fitted inhibition curve with a large enough effect in the signal ratio in the repeat runs, not every such curve was filed as active; the % refers to the signal ratio; note: potency is the fitted concentration of half-maximal effect)
Outline: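 Dexamethasone (5 nM final) stimulated a stably integrated GRE-beta-lactamase reporter in HeLa cells during 18 h co-incubation with compounds; signal was quantified as fluorescence intensity of B/G FRET substrate after 2 h.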
% is set by controls: 0 for no effect and ±100 for the full control effect.

CC1(CN2CCC(n3c(=O)[nH]c4ccccc43)CC2)OCc2ccccc2-n2cccc21 (configuration not stated)
active: Potency [2] 29.8 µM | Potency [4] 29.8 µM
inactive: Potency [1] | Potency [3] | outcome [5] | outcome [6] | Potency [7] | outcome [8] | outcome [9] | Potency [10] | outcome [11] | outcome [12] | outcome [13] | Potency [14] | outcome [15] | Potency [16] | Potency [17]

O=C(O)CCc1nc(-c2ccccc2)c(-c2ccccc2)o1
inactive: Potency [1] | Potency [2] | Potency [3] | Potency [4] | outcome [5] | outcome [6] | Potency [7] | outcome [8] | outcome [9] | Potency [10] | outcome [11] | outcome [12] | outcome [13] | Potency [14] | outcome [15] | Potency [16] | Potency [17]

COc1cc(C(=O)NC2CCN(C)CC2)ccc1Nc1ncc2c(n1)N(C1CCCC1)CC(F)(F)C(=O)N2C
active: Potency [1] 1.58 µM | Potency [2] 44.5 µM | Potency [18] 79.1 µM
inactive: outcome [5] | outcome [6] | outcome [8] | Potency [10] | outcome [11] | outcome [12] | outcome [13] | outcome [15] | Potency [16]

Cc1ccc2c(Br)cc(Br)c(O)c2n1
inactive: Potency [18] | Potency [3] | outcome [5] | outcome [6] | Potency [7] | outcome [8] | outcome [9] | Potency [10] | outcome [11] | outcome [12] | outcome [13] | Potency [14] | outcome [15]
active: Potency [1] 23.7 µM | Potency [4] 23.7 µM | Potency [19] 23.9 µM

OCCN1CCN(CCCN2c3ccccc3Sc3ccc(Cl)cc32)CC1
inactive: Potency [1] | Potency [2] | Potency [18] | Potency [3] | fluorescence, relative to Rose Bengal [5] 0.837% [at 18.6 µM] | fluorescence, % of fluorescein control [6] 0.0508% [at 18.6 µM] | fluorescence, % of fluorescent control [8] -0.0409% [at 18.6 µM] | fluorescence, % of fluorescein [9] -0.0167% [at 18.6 µM] | fluorescence, % of fluorescent control [10] -0.0053% [at 18.6 µM] | activity change [11] -0.0092% [at 18.6 µM] | fluorescence, % of fluorescent control [12] 0.0511% [at 18.6 µM] | fluorescence, % of fluorescent control [14] 0.0187% [at 18.6 µM] | fluorescence, % of fluorescein control [15] 0.137% [at 18.6 µM] | Potency [17]

Cc1cc(C)c(N)cc1C
inactive: Potency [1] | Potency [2] | Potency [18] | Potency [4] | outcome [5] | outcome [6] | Potency [7] | outcome [8] | outcome [9] | Potency [10] | outcome [11] | outcome [12] | outcome [13] | Potency [14] | outcome [15] | Potency [16] | Potency [17]

O=[N+]([O-])c1cc(C2CCCCC2)c(O)c([N+](=O)[O-])c1
active: Potency [18] 19.3 µM | Potency [3] 0.343 µM | Potency [4] 0.153 µM
inactive: Potency [1] | outcome [5] | outcome [6] | Potency [7] | outcome [8] | outcome [9] | Potency [10] | outcome [11] | outcome [12] | outcome [13] | Potency [14] | outcome [15] | Potency [17]

CCCCCC#CC(=O)OC
inactive: Potency [1] | Potency [2] | Potency [18] | Potency [4] | outcome [5] | outcome [6] | outcome [8] | outcome [9] | Potency [10] | outcome [11] | outcome [12] | outcome [13] | outcome [15] | Potency [16]

Cc1cccc(O)c1N
inactive: Potency [1] | Potency [2] | outcome [5] | outcome [6] | Potency [7] | outcome [8] | outcome [9] | Potency [10] | outcome [11] | outcome [12] | outcome [13] | Potency [14] | outcome [15] | Potency [16]

Oc1cccc(Nc2ccccc2)c1
active: Potency [4] 25.4 µM
inactive: Potency [1] | Potency [18] | Potency [3] | outcome [5] | outcome [6] | Potency [7] | outcome [8] | outcome [9] | Potency [10] | outcome [11] | outcome [12] | Potency [14] | outcome [15] | Potency [16] | Potency [17]

CN1C(C(=O)Nc2ccccn2)=C(O)c2sccc2S1(=O)=O
inactive: Potency [1] | Potency [18] | Potency [3] | fluorescence, relative to Rose Bengal [5] -0.263% [at 18.6 µM] | fluorescence, % of fluorescein control [6] 0.0319% [at 18.6 µM] | fluorescence, % of triamterene [7] 0.367% [at 18.6 µM] | fluorescence, % of fluorescent control [8] 0.192% [at 18.6 µM] | fluorescence, % of fluorescein [9] -0.0339% [at 18.6 µM] | fluorescence, % of fluorescent control [10] 2.91% [at 18.6 µM] | activity change [11] -0.011% [at 18.6 µM] | fluorescence, % of fluorescent control [12] 0.306% [at 18.6 µM] | fluorescence, % of Rose Bengal [13] -0.0396% [at 18.6 µM] | fluorescence, % of fluorescent control [14] 0.579% [at 18.6 µM] | fluorescence, % of fluorescein control [15] -0.0069% [at 18.6 µM] | fluorescence, % of fluorescent control [16] 0.333% [at 18.6 µM] | Potency [17] | Potency [19]
active: Potency [4] 7.17 µM

CC1=C(CC=O)C(C)(C)CCC1
inactive: Potency [1] | Potency [2] | Potency [18] | Potency [3] | outcome [5] | outcome [6] | outcome [8] | Potency [10] | outcome [11] | outcome [12] | outcome [13] | outcome [15] | Potency [16]

OCCOCC#CCOCCO
inactive: Potency [1] | Potency [2] | Potency [18] | Potency [3] | outcome [6] | Potency [7] | outcome [8] | Potency [10] | outcome [11] | outcome [12] | outcome [13] | Potency [14] | outcome [15] | Potency [16]

CCCCC(CC)CN (configuration not stated)
inactive: Potency [1] | Potency [2] | Potency [18] | outcome [5] | outcome [6] | Potency [7] | outcome [8] | outcome [9] | Potency [10] | outcome [11] | outcome [12] | outcome [13] | outcome [15] | Potency [16] | Potency [17]

Nc1ccc(N=Nc2ccccc2)c(N)c1
inactive: outcome [5] | outcome [6] | outcome [8] | outcome [9] | Potency [10] | outcome [11] | outcome [12] | outcome [13] | Potency [14] | outcome [15] | Potency [16] | Potency [17]
active: Potency [1] 2.12 µM | Potency [18] 67.1 µM | Potency [3] 47.5 µM | Potency [4] 4.75 µM

C=C1CCC2CC1C2(C)C (configuration not stated)
inactive: Potency [1] | Potency [2] | Potency [18] | outcome [5] | outcome [6] | Potency [7] | outcome [8] | outcome [9] | Potency [10] | outcome [11] | outcome [12] | outcome [13] | outcome [15]
